The record followed here is PubChem BioAssay.

The inhibition is the relative decrease from the control value, in per cent.

Where “and” joins values, the source holds several entries; their conditions need not be identical. Equal values may be shown once. Calls of active or inactive are those of the source.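 Rule for the calls, unless noted: active = at least 20% inhibition of 6-phosphogluconate dehydrogenase activity; inactive = the rest.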 Peptide text beside a SMILES is read from it.

Test [1] concerns the target 6-phosphogluconate dehydrogenase, decarboxylating (Homo sapiens) (UniProt P52209). Description: inhibition of human phosphogluconate dehydrogenase – biochemical, recombinant enzyme, NADPH absorbance, primary screen (AID 1159550). The following applies: recombinant 6PGD, NADPH absorbance 341 nm; at 10 µM; stronger effect = higher value.
Test [2] can be described thus: EMT-state selective cytotoxicity in co-culture – imaging, PC-3E GFP, TEM4-18 mCherry, primary screen (AID 1345086;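 active = compounds killing one labelled cell type while sparing the other, by normalised counts and ratio limits, not self-fluorescent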;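 for all read-outs here: cells exposed to compound for 72 h before imaging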;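 for red/green cell ratio (normalised): normalised mesenchymal count divided by normalised epithelial count so high means epithelial killing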). As to conditions: PC-3E GFP / TEM4-18 mCherry co-culture, imaging cell counts, at 1 µM; for red/green cell ratio (normalised): actives lie on both sides, counts scaled to control wells, 1 = unselective.
In test [3] the target is Mitogen-activated protein kinase 7 (Homo sapiens) (UniProt Q13164). Nature of the test: Gal4-ERK5 driven luciferase induction – cell-based, HTS, primary screen (AID 1508626;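 active = luciferase signal above three times the same-plate solvent-only control wells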;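 note: luciferase driven by Gal4-ERK5 fusion binding five Gal4 sites before minimal TATA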). The following applies: HeLa Gal4-ERK5 transactivation, 18 h, at 5 µM, stronger effect = higher value.
Mitogen-activated protein kinase 7 (Homo sapiens), sequence (Q13164 whole entry, looked up, the tested form may be a part): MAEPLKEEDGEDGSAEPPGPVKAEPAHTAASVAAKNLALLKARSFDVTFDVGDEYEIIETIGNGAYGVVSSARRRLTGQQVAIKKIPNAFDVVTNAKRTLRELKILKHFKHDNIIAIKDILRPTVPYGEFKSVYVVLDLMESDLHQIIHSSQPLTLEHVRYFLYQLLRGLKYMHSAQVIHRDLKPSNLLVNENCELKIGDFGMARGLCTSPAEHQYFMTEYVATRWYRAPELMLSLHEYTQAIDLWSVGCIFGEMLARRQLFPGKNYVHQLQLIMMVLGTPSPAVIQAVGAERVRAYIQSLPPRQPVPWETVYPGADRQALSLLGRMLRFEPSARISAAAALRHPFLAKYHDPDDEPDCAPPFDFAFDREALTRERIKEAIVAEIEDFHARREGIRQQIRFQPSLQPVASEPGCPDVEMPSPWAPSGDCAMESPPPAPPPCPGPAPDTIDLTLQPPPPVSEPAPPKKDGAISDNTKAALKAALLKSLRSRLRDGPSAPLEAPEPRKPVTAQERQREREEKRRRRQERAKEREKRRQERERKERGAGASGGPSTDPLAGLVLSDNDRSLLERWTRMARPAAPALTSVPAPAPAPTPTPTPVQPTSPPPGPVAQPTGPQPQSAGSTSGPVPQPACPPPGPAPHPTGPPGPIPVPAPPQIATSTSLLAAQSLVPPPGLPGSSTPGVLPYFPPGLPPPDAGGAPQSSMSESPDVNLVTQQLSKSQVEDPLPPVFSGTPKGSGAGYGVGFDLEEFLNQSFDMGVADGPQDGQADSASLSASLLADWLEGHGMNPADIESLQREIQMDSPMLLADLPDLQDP
[4] abbreviates: measured here: epithelial PC-3E GFP cell survival.
Where [5] appears, read: measured here: mesenchymal TEM4-18 mCherry cell survival.

6-phosphogluconate dehydrogenase, decarboxylating (Homo sapiens), sequence (P52209 whole entry, looked up): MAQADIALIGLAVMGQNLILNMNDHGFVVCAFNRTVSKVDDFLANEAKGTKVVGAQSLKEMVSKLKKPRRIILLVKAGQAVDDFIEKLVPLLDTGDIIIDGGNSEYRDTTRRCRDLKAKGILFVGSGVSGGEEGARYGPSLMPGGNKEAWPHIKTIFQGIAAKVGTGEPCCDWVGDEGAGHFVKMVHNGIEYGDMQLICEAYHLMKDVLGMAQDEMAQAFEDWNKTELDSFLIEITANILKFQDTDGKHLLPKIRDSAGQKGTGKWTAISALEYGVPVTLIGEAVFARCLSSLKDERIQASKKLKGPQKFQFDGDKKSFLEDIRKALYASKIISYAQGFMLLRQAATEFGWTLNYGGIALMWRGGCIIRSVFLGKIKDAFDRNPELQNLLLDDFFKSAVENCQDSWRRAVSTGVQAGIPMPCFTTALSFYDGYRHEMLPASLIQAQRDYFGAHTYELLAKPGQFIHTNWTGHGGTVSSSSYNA

For `CC(=O)O[C@@H]1CC2C(C)(CC[C@H](O)C2(C)C)C2CC[C@]3(C)C(=CC(=O)O[C@H]3c3ccoc3)C21C` (stereo not given in full), the inhibition in test [1] is 0.669% (inactive). The red/green cell ratio (normalised) in test [2] is 1.03 (inactive). Further, the normalised cell number in test [2] (setting [4]) worked out at 1.07; in test [2] (setting [5]), 1.1. Also, in test [3], the luciferase signal is 16 AU (inactive).
In the same order, the values of `C=C[C@@](C)(O)CCC1C(=C)CCC2[C@@](C)(CO)CCC[C@]12C` (stereo not given in full) are 4.45% (inactive), 0.89 (inactive), 1.15, 1.03 and 36 AU (inactive).
Taken in the same sequence, the figures for `CC1=C2C(O)C(=O)OC3CC4C(C)(C)C(=O)C=C[C@]4(C)C(CC1)[C@]23C` (stereo not given in full) were -6.52% (inactive), 1.05 (inactive), 0.98, 1.02 and 144 AU (active).
Regarding `COc1cc(/C=C/C(=O)O)cc(OC)c1OC`, in test [1], the inhibition is -1.71% (inactive). For the same compound, in test [2], the red/green cell ratio (normalised) was 0.99 (inactive). The normalised cell number in test [2] (setting [4]) was determined as 1.06; in test [2] (setting [5]), 1.04. Also, the luciferase signal in test [3] was 52 AU (inactive).
Taken in the same sequence, the figures for `COC1=CC(=O)C(C(=O)c2ccccc2)=CC1=O` were -0.278% (inactive), 1.01 (inactive), 1.01, 1.03 and 72 AU (inactive).
For `CC(C)C[C@H](N)C(=O)N[C@@H](C)C(=O)O` (H-Leu-Ala-OH), the inhibition in test [1] was 3.68% (inactive). Moreover, the red/green cell ratio (normalised) in test [2] is 0.74 (inactive). For the same compound, the figures for the normalised cell number in test [2] (setting [4]) and in test [2] (setting [5]) were 1.26 and 0.93, respectively. In test [3], the luciferase signal was 16 AU (inactive).
On to `CC(=O)Oc1cc(OC(C)=O)c2c(c1)O[C@H](c1ccc(OC(C)=O)c(OC(C)=O)c1)[C@H](OC(C)=O)C2`, for which the inhibition in test [1] is 13.2% (inactive) and -3.23% (inactive). In addition, the red/green cell ratio (normalised) in test [2] is 0.86 (inactive). In addition, the figures for the normalised cell number in test [2] (setting [4]) and in test [2] (setting [5]) were 1.41 and 1.21, respectively. Besides, the luciferase signal in test [3] is 48 AU (inactive).
Turning to `C#CCCCCCCCCCCCC(O)CC(O)COC(C)=O` (stereo not given), the inhibition in test [1] is 8.03% (inactive). Further, the red/green cell ratio (normalised) in test [2] was 0.83 (inactive). In addition, the normalised cell number was found to be 1.1 in test [2] (setting [4]) and 0.91 in test [2] (setting [5]). In test [3], the luciferase signal was 60 AU (inactive).
In the same order, the values of `CCCCC[C@H](CC(=O)O)C(=O)O` are 0.671% (inactive), 0.96 (inactive), 0.99, 0.94 and 40 AU (inactive).
Taken in the same sequence, the figures for `COc1cc(C)c2c(c1C=O)Oc1c(c(C)c(O)c3c1C(O)OC3=O)OC2=O` (stereo not given) were -0.395% (inactive), 0.74 (inactive), 0.95, 0.7 and 44 AU (inactive).
As for `COc1c(O)cc(O)cc1O`, the inhibition in test [1] is 8.04% (inactive). In test [2], the red/green cell ratio (normalised) is 1.07 (inactive). Besides, the normalised cell number was 0.92 in test [2] (setting [4]) and 0.98 in test [2] (setting [5]). For the same compound, the luciferase signal in test [3] was 40 AU (inactive).
Taken in the same sequence, the figures for `O=c1c(O)c(-c2ccccc2)oc2cc(O)ccc12` were -10.2% (inactive), 0.89 (inactive), 0.98, 0.88 and 264 AU (inactive).
Taken in the same sequence, the figures for `Cc1cc(O)cc(O)c1C(=O)O` were -6.2% (inactive), 0.81 (inactive), 1.09, 0.88 and 124 AU (inactive).
Taken in the same sequence, the figures for `COc1ccc2c(c1OC)OC[C@@H](c1ccc(OC)c(OC)c1OC)C2` were -2.69% (inactive), 0.93 (inactive), 0.93, 0.86 and 96 AU (inactive).
For the compound `C=C1C2CC[C@@]3(C)[C@H](c4ccoc4)OC(=O)C[C@]13O[C@H]1CC(O)C(C)(C)C(CC(=O)OC)[C@@]21C` (stereo not given in full), the inhibition in test [1] is 24.1% (active). The red/green cell ratio (normalised) in test [2] is 1.02 (inactive). In addition, the normalised cell number in test [2] (setting [4]) was found to be 0.98; in test [2] (setting [5]) it was 1. The luciferase signal in test [3] was 16 AU (inactive).
In the same order, the values of `COc1cc(O)c2c(=O)cc(C)oc2c1CC=C(C)C` are 12.4% (inactive), 1.22 (inactive), 0.96, 1.17 and 36 AU (inactive).
For the compound `CC(=O)Oc1cc(-c2coc3cc(OC(C)=O)c(OC(C)=O)c(OC(C)=O)c3c2=O)cc(OC(C)=O)c1OC(C)=O`, the inhibition in test [1] is -14.8% (inactive). Moreover, the red/green cell ratio (normalised) in test [2] was 0.88 (inactive). Besides, the normalised cell number was determined as 1.23 in test [2] (setting [4]) and 1.08 in test [2] (setting [5]). Also, in test [3], the luciferase signal is 36 AU (inactive).
In the same order, the values of `CC(C)=CCOc1cc2oc(=O)ccc2cc1O` are 1.28% (inactive), 1.03 (inactive), 1.12, 1.16 and 36 AU (inactive).
Consider `COc1ccc(-c2cc(=O)c3c(OC(C)=O)cc(OC(C)=O)cc3o2)cc1`, for which the inhibition in test [1] is -1.6% (inactive). For the same compound, the red/green cell ratio (normalised) in test [2] was 0.89 (inactive). Moreover, the normalised cell number in test [2] (setting [4]) was 1.06; in test [2] (setting [5]), 0.95. For the same compound, in test [3], the luciferase signal was 60 AU (inactive).
On to `O=C(O)C1=C[C@@H](O)[C@@H](O)[C@H](O)C1`, for which the inhibition in test [1] was 9.48% (inactive). The red/green cell ratio (normalised) in test [2] is 1.05 (inactive). Further, the figures for the normalised cell number in test [2] (setting [4]) and in test [2] (setting [5]) were 0.91 and 0.95, respectively. Also, the luciferase signal in test [3] is 88 AU (inactive).
Taken in the same sequence, the figures for `COC(=O)c1c(C)cc(O)cc1O` were 7.84% (inactive), 1.06 (inactive), 0.91, 0.97 and 36 AU (inactive).
Consider `CCC(C(=O)O)c1ccccc1` (stereo not given), for which the inhibition in test [1] was -10% (inactive). In test [2], the red/green cell ratio (normalised) was 1.07 (inactive). For the same compound, the values for the normalised cell number in test [2] (setting [4]) and in test [2] (setting [5]) were 1.08 and 1.15, respectively. For the same compound, in test [3], the luciferase signal is 76 AU (inactive).
In the case of `C=C(C)[C@H]1COc2cc3oc(=O)ccc3cc2O1`, in test [1], the inhibition was 5.71% (inactive). Besides, in test [2], the red/green cell ratio (normalised) is 0.95 (inactive). In addition, the normalised cell number was found to be 1.17 in test [2] (setting [4]) and 1.11 in test [2] (setting [5]). In addition, the luciferase signal in test [3] was 44 AU (inactive).
Turning to `O=c1c(-c2ccccc2)coc2cc(O)cc(O)c12`, the inhibition in test [1] is -1.41% (inactive). In addition, in test [2], the red/green cell ratio (normalised) was 0.93 (inactive). In addition, the normalised cell number was 1.2 in test [2] (setting [4]) and 1.12 in test [2] (setting [5]). The luciferase signal in test [3] was 40 AU (inactive).
As for `O=C(O)c1cc2cc(Cl)ccc2[nH]1`, the inhibition in test [1] is -0.282% (inactive). For the same compound, the red/green cell ratio (normalised) in test [2] was 1 (inactive). In addition, the normalised cell number in test [2] (setting [4]) and in test [2] (setting [5]) was 1.21 in each case. Also, the luciferase signal in test [3] is 52 AU (inactive).
Turning to `COc1c2ccoc2c(OC)c2oc(=O)ccc12`, the inhibition in test [1] was 6.1% (inactive). Further, the red/green cell ratio (normalised) in test [2] is 1.06 (inactive). Moreover, the normalised cell number in test [2] (setting [4]) was 1.03; in test [2] (setting [5]), 1.09. Further, the luciferase signal in test [3] is 432 AU (active).
